Experimental data taken from PubChem BioAssay (NCI).
“And” between values parts separate entries of the source, which are not always exact repeats. Equal values may be shown once. The panel holds about 79,000 compounds, 15% with a hit somewhere; the sample as a whole holds those more often. More than one record can exist for a structure, and the calls need not agree. The source made the active and inactive calls. Rule as the data show it: active = growth inhibition above about 70%; inactive = the rest.

Columns and labels:
[1] = NCI Yeast Anticancer Drug Screen. Data for the rad50 strain (AID 155);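 also: 0% = growth of vehicle-only cultures of the same strain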; settings: S. cerevisiae rad50 strain growth inhibition, stronger effect = higher value
How it was run: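 Genetically altered yeast (DNA repair pathway); compound treatment; growth inhibition vs vehicle ctrl.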

[2] = NCI Yeast Anticancer Drug Screen. Data for the mec2-1 strain (AID 157); settings: S. cerevisiae mec2-1 strain, stronger effect = higher value
How it was run: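 mec2-1 yeast strain, carrying an alteration in DNA damage repair or cell cycle control, was exposed to compounds; growth inhibition was measured relative to vehicle-treated controls.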

[3] = NCI Yeast Anticancer Drug Screen. Data for the sgs1 mgt1 strain (AID 161);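 also: 0% = growth of cultures given vehicle only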; settings: S. cerevisiae sgs1 mgt1 strain, stronger effect = higher value
How it was run: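 Growth of a repair-deficient yeast mutant was monitored after compound treatment and expressed as inhibition relative to vehicle-treated cultures.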

[4] = NCI Yeast Anticancer Drug Screen. Data for the cln2 rad14 strain (AID 165);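 also: 0% = growth equal to vehicle treated cultures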; settings: S. cerevisiae cln2 rad14 strain, stronger effect = higher value
How it was run: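 Yeast carrying cln2 and rad14 alterations (cell cycle control and DNA damage repair) were exposed to compounds. Growth inhibition was measured against vehicle-treated controls.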

[5] = NCI Yeast Anticancer Drug Screen. Data for the bub3 strain (AID 167); settings: S. cerevisiae bub3 mutant strain, stronger effect = higher value
How it was run: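 Yeast carrying a defined mutation is treated with each compound, and growth is compared with that of vehicle-exposed cells to give inhibition.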

[6] = NCI Yeast Anticancer Drug Screen. Data for the mlh1 rad18 strain (AID 175); settings: S. cerevisiae mlh1 rad18 strain growth inhibition, stronger effect = higher value
How it was run: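 Growth inhibition of the yeast strain was measured after compound exposure and expressed relative to vehicle-treated controls. The strain carries defined defects in DNA damage repair.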

[7] = at 5.0 µM (retest, dose inferred, filed as 0.5)
[8] = at 50.0 µM (retest, dose inferred, filed as 5.0)

SMILES | growth inhibition [1, 7] | growth inhibition [1, 8] | growth inhibition ([1]; at 50.0 µM) | growth inhibition [2, 7] | growth inhibition [2, 8] | growth inhibition ([2]; at 50.0 µM) | growth inhibition [3, 7] | growth inhibition [3, 8] | growth inhibition ([3]; at 50.0 µM) | growth inhibition [4, 7] | growth inhibition [4, 8] | growth inhibition ([4]; at 50.0 µM) | growth inhibition [5, 7] | growth inhibition [5, 8] | growth inhibition ([5]; at 50.0 µM) | growth inhibition [6, 7] | growth inhibition [6, 8] | growth inhibition ([6]; at 50.0 µM)
CC(=O)C(CN(C)C)C(c1ccccc1)c1c(O)c2ccccc2oc1=O (stereo not drawn) | 22% (inactive) | 22% (inactive) | 65.7% (inactive) | 20% (inactive) | 20% (inactive) | 54.4% (inactive) | 4% (inactive) | 4% (inactive) | 70.8% (active) | -4% (inactive) | -4% (inactive) | 64% (inactive) | 13% (inactive) | 13% (inactive) | 59.6% (inactive) | 17% (inactive) | 17% (inactive) | 64.2% (inactive)
Cc1ccc(C(=O)CCl)c(C)c1 | 11% (inactive) and 16% (inactive) | 99% (active) and 94% (active) | 96.4% (active) and 87.7% (active) | 23% (inactive) and 18% (inactive) | 99% (active) and 92% (active) | 98.2% (active) and 91.6% (active) | 25% (inactive) and 11% (inactive) | 99% (active) and 55% (inactive) | 94.7% (active) and 96.1% (active) | 15% (inactive) and 17% (inactive) | 97% (active) and 83% (active) | 87.3% (active) and 71.6% (active) | 8% (inactive) and 2% (inactive) | 99% (active) and 97% (active) | 91.8% (active) and 90.2% (active) | 28% (inactive) and 7% (inactive) | 99% (active) | 97.7% (active) and 97.1% (active)
Oc1c(Cl)c(Cl)c(Cl)c(Cl)c1Cl (tested in a mixture with another compound) | 56% (inactive) and 41% (inactive) and 27% (inactive) | 99% (active) | 99.2% (active) and 99% (active) and 98.8% (active) | 28% (inactive) and 24% (inactive) and -7% (inactive) | 99% (active) and 100% (active) | 99.4% (active) and 99.2% (active) and 99.7% (active) | 58% (inactive) and 44% (inactive) and 23% (inactive) | 99% (active) | 99.4% (active) and 99.3% (active) and 99.2% (active) | 42% (inactive) and 28% (inactive) and 16% (inactive) | 99% (active) and 98% (active) | 97.2% (active) and 99.2% (active) and 98.5% (active) | 30% (inactive) and 29% (inactive) and 1% (inactive) | 99% (active) | 99.5% (active) and 99.3% (active) | 56% (inactive) and 46% (inactive) and 23% (inactive) | 99% (active) | 99.2% (active) and 99% (active)
C[CH2][Sn]([CH2]C)([S]CCS(=O)(=O)O)[S]CCS(=O)(=O)O (tested in a mixture with another compound) | 18% (inactive) | 26% (inactive) | 53.9% (inactive) | 17% (inactive) | 46% (inactive) | 45.8% (inactive) | -22% (inactive) | 54% (inactive) | 27.3% (inactive) | -10% (inactive) | 67% (inactive) | 19% (inactive) | -1% (inactive) | 66% (inactive) | 17.6% (inactive) | 16% (inactive) | 32% (inactive) | -25.9% (inactive)
COc1ccc2c(c1O)C13CCN(C)C(C2)C12C=CC(=O)C3c1c(O)ccc(O)c12 (stereo not drawn) | -2% (inactive) | 59% (inactive) | 76.7% (active) | 13% (inactive) | 66% (inactive) | 66.5% (inactive) | 17% (inactive) | 77% (active) | 89.3% (active) | -2% (inactive) | 41% (inactive) | 72.5% (active) | -8% (inactive) | 55% (inactive) | 48.7% (inactive) | 17% (inactive) | 88% (active) | 84.5% (active)
CCCCCCC[CH2][Sn]([F])([F])[CH2]CCCCCCC | 3% (inactive) | -7% (inactive) | 41% (inactive) | 12% (inactive) | 4% (inactive) | 46.5% (inactive) | -1% (inactive) | -2% (inactive) | 7.45% (inactive) | -1% (inactive) | -5% (inactive) | 19.9% (inactive) | 4% (inactive) | -1% (inactive) | -5.1% (inactive) | 4% (inactive) | -15% (inactive) | 40.2% (inactive)
O=C1N[C@@H]2C(=C[C@H](O)[C@@H](O)[C@H]2O)c2cc3c(c(O)c21)OCO3 | 41% (inactive) | 82% (active) | 3.8% (inactive) | 41% (inactive) | 82% (active) | -19% (inactive) | 53% (inactive) | 84% (active) | 18.1% (inactive) | 60% (inactive) | 83% (active) | 0.2% (inactive) | 53% (inactive) | 78% (active) | -3.1% (inactive) | 41% (inactive) | 84% (active) | 6.3% (inactive)
Nc1ncc(CCCCc2ccc(NC(=O)Nc3ccc(S(=O)(=O)F)cc3)cc2)c(N)n1 | -1% (inactive) | 60% (inactive) | 98.5% (active) | -15% (inactive) | 60% (inactive) | 99.5% (active) | -17% (inactive) | 75% (active) | 99.2% (active) | -8% (inactive) | 57% (inactive) | 92.8% (active) | -4% (inactive) | 48% (inactive) | 98.8% (active) | 4% (inactive) | 84% (active) | 99.2% (active)
CC1(C)CC(=O)C([Se]C2=C(O)CC(C)(C)CC2=O)=C(O)C1 | 96% (active) | 99% (active) | 99.6% (active) | 91% (active) | 99% (active) | 99.8% (active) | 86% (active) | 99% (active) | 99.8% (active) | 35% (inactive) | 99% (active) | 99.4% (active) | 40% (inactive) | 99% (active) | 99.6% (active) | 94% (active) | 99% (active) | 99.3% (active)
CN[C@H]1C[C@@H]2O[C@@](C)([C@H]1OC)n1c3ccccc3c3c4c(c5c6ccccc6n2c5c31)C(=O)NC4 | 99% (active) | 99% (active) | 92.3% (active) | 99% (active) | 99% (active) | 92.9% (active) | 97% (active) | 99% (active) | 90.6% (active) | 96% (active) | 99% (active) | 91.5% (active) | 98% (active) | 98% (active) | 91.8% (active) | 98% (active) | 99% (active) | 91.8% (active)
CCCCCCCCCCCCCCCc1cccc(O)c1O | -2% (inactive) | -7% (inactive) | 51.2% (inactive) | -2% (inactive) | 3% (inactive) | 92.1% (active) | -1% (inactive) | 27% (inactive) | 51.5% (inactive) | -4% (inactive) | -8% (inactive) | -5.3% (inactive) | 1% (inactive) | -4% (inactive) | 48.4% (inactive) | -6% (inactive) | 7% (inactive) | 82.7% (active)
O=c1oc2ccccc2c(O)c1C(c1ccco1)c1c(O)c2ccccc2oc1=O | 11% (inactive) | 22% (inactive) | 79% (active) | 13% (inactive) | 24% (inactive) | 79.2% (active) | -6% (inactive) | 43% (inactive) | 44.2% (inactive) | 16% (inactive) | 28% (inactive) | 41.5% (inactive) | 9% (inactive) | 56% (inactive) | 34.2% (inactive) | 9% (inactive) | 19% (inactive) | 27.5% (inactive)
CC1=CC2OC3CC4OC(=O)/C=C/C=C/C(=O)OCCC(C)C(O)C(=O)OCC2(CC1O)C4(C)C31CO1 (stereo not drawn) | 96% (active) | 98% (active) | 92.3% (active) | 96% (active) | 98% (active) | 93.1% (active) | 98% (active) | 99% (active) | 93.2% (active) | 97% (active) | 98% (active) | 91.7% (active) | 96% (active) | 98% (active) | 91.7% (active) | 96% (active) | 97% (active) | 91.5% (active)
CN(C)C(=[Se])[Se]C(=[Se])N(C)C | 95% (active) | 91% (active) | 95.8% (active) | 96% (active) | 93% (active) | 96% (active) | 93% (active) | 92% (active) | 95.5% (active) | 84% (active) | 90% (active) | 91% (active) | 93% (active) | 92% (active) | 95.8% (active) | 96% (active) | 91% (active) | 96.3% (active)
ClCCCCCl | 13% (inactive) | -2% (inactive) | 32.2% (inactive) | -4% (inactive) | -2% (inactive) | 16.8% (inactive) | 5% (inactive) | -5% (inactive) | -18.9% (inactive) | 5% (inactive) | -6% (inactive) | 41% (inactive) | 4% (inactive) | 0% (inactive) | -17.6% (inactive) | 4% (inactive) | -1% (inactive) | 26.6% (inactive)
CCC[CH2][Sn]1([CH2]CCC)[O]CC(CN(C)Cc2ccccc2)[O]1 (stereo not drawn) | 3% (inactive) | 3% (inactive) | 88.7% (active) | 12% (inactive) | 12% (inactive) | 90.1% (active) | -5% (inactive) | -5% (inactive) | 20.2% (inactive) | -2% (inactive) | -2% (inactive) | 89.2% (active) | -1% (inactive) | -1% (inactive) | 87.5% (active) | 0% (inactive) | 0% (inactive) | 81.8% (active)
